Assay results as given in PubChem BioAssay AID1159580 (chemical genetic matrix, 2015).
The whole screen tested about 5,500 compounds, of which about 2,000 (36%) were called active. Inconclusive results (about 18%) are left out. No stated cut-off is given here; in the data, active means normalized growth mostly below about 0.91 (no sharp cut-off); inconclusive means no clear call, values can overlap the other calls; inactive means mostly above about 0.92. The list shows a part of the results.

Assay: chemical genetic growth profiling, strain panel (AID 1159580);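 further: tested at 20 µM; growth read once vehicle control cultures reached saturation at 30 °C; 1 = growth at the plate median or of vehicle wells; lower values mean less growth of the strain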
Conditions: growth OD

Measured: normalized growth

C[N+](C)(C)CC(O)CC(=O)O (stereo unspecified)
inactive: S. cerevisiae deletion strains, locus YKL009W, strain mrt4, hits give low values 1.03 | S. cerevisiae deletion strains, locus YKL068W, hits give low values 1 | S. cerevisiae deletion strains, locus YKL085W, strain MDH1 (second series), hits give low values 1.02 | S. cerevisiae deletion strains, locus YKL085W, strain MDH1, hits give low values 1.02 | S. cerevisiae deletion strains, locus YKL160W, strain elf1, hits give low values 0.982 | S. cerevisiae deletion strains, locus YKL190W, strain CNB1, hits give low values 1.01 | S. cerevisiae deletion strains, locus YKR001C, strain vps1, hits give low values 0.993 | S. cerevisiae deletion strains, locus YKR026C, strain gcn3, hits give low values 0.98 | S. cerevisiae deletion strains, locus YKR091W, strain srl3, hits give low values 0.977 | S. cerevisiae deletion strains, locus YLL001W, strain dnm1, hits give low values 0.975 | S. cerevisiae deletion strains, locus YLL026W, hits give low values 0.991 | S. cerevisiae deletion strains, locus YLL041C, strain sdh2, hits give low values 0.985 | S. cerevisiae deletion strains, locus YLR027C, strain aat2, hits give low values 0.982 | S. cerevisiae deletion strains, locus YLR039C, strain RIC1, hits give low values 1 | S. cerevisiae deletion strains, locus YLR058C, strain SHM2, hits give low values 1.01 | S. cerevisiae deletion strains, locus YLR102C, strain apc9, hits give low values 0.997 | S. cerevisiae deletion strains, locus YLR113W, strain HOG1, hits give low values 0.994 | S. cerevisiae deletion strains, locus YLR221C, strain rsa3, hits give low values 1.03 | S. cerevisiae deletion strains, locus YLR258W, strain gsy2, hits give low values 0.981 | S. cerevisiae deletion strains, locus YLR262C, strain YPT6 (second series), hits give low values 1.01 | S. cerevisiae deletion strains, locus YLR262C, strain YPT6, hits give low values 1.02 | S. cerevisiae deletion strains, locus YLR268W, strain sec22, hits give low values 0.992 | S. cerevisiae deletion strains, locus YLR320W, strain mms22, hits give low values 0.978 | S. cerevisiae deletion strains, locus YLR330W, strain CHS5, hits give low values 1.01 | S. cerevisiae deletion strains, locus YLR342W, strain FKS1 (second series), hits give low values 0.996 | S. cerevisiae deletion strains, locus YLR342W, strain FKS1, hits give low values 0.964 | S. cerevisiae deletion strains, locus YLR357W, strain rsc2, hits give low values 0.988 | S. cerevisiae deletion strains, locus YLR370C, strain arc18, hits give low values 0.973 | S. cerevisiae deletion strains, locus YLR371W, strain rom2, hits give low values 0.999 | S. cerevisiae deletion strains, locus YLR384C, strain iki3, hits give low values 0.967 | S. cerevisiae deletion strains, locus YLR418C, strain cdc73, hits give low values 0.993 | S. cerevisiae deletion strains, locus YML016C, strain PPZ1, hits give low values 1 | S. cerevisiae deletion strains, locus YML032C, strain rad52, hits give low values 1 | S. cerevisiae deletion strains, locus YML120C, strain ndi1, hits give low values 0.998 | S. cerevisiae deletion strains, locus YML124C, strain tub3, hits give low values 1 | S. cerevisiae deletion strains, locus YMR058W, strain fet3, hits give low values 0.991 | S. cerevisiae deletion strains, locus YMR078C, strain ctf18, hits give low values 0.998 | S. cerevisiae deletion strains, locus YMR125W, strain sto1, hits give low values 0.969 | S. cerevisiae deletion strains, locus YMR129W, hits give low values 0.991 | S. cerevisiae deletion strains, locus YMR205C, strain PFK2, hits give low values 0.989 | S. cerevisiae deletion strains, locus YMR223W, strain ubp8, hits give low values 1.01 | S. cerevisiae deletion strains, locus YMR231W, strain pep5, hits give low values 0.983 | S. cerevisiae deletion strains, locus YMR263W, strain SAP30, hits give low values 1.01 | S. cerevisiae deletion strains, locus YMR307W, strain GAS1, hits give low values 0.949 | S. cerevisiae deletion strains, locus YNL067W, strain RPL9B, hits give low values 1 | S. cerevisiae deletion strains, locus YNL071W, strain lat1, hits give low values 0.992 | S. cerevisiae deletion strains, locus YNL128W, strain TEP1, hits give low values 1.01 | S. cerevisiae deletion strains, locus YNL153C, strain GIM3, hits give low values 1.01 | S. cerevisiae deletion strains, locus YNL183C, strain NPR1, hits give low values 0.922 | S. cerevisiae deletion strains, locus YNL209W, strain ssb2, hits give low values 0.989 | S. cerevisiae deletion strains, locus YNL233W, strain BNI4, hits give low values 1 | S. cerevisiae deletion strains, locus YNL248C, strain rpa49, hits give low values 0.98 | S. cerevisiae deletion strains, locus YNL250W, strain rad50, hits give low values 0.995 | S. cerevisiae deletion strains, locus YNL271C, strain bni1, hits give low values 0.996 | S. cerevisiae deletion strains, locus YNL298W, strain CLA4, hits give low values 0.984 | S. cerevisiae deletion strains, locus YNL307C, strain MCK1, hits give low values 1.01 | S. cerevisiae deletion strains, locus YNL322C, strain KRE1 (second series), hits give low values 0.963 | S. cerevisiae deletion strains, locus YNL322C, strain KRE1, hits give low values 1 | S. cerevisiae deletion strains, locus YNR049C, strain mso1, hits give low values 0.981 | S. cerevisiae deletion strains, locus YNR052C, strain pop2, hits give low values 0.994 | S. cerevisiae deletion strains, locus YOL006C, strain TOP1, hits give low values 1.03 | S. cerevisiae deletion strains, locus YOL012C, strain htz1 0.718 | S. cerevisiae deletion strains, locus YOL147C, strain pex11, hits give low values 1.01 | S. cerevisiae deletion strains, locus YOR001W, strain rrp6, hits give low values 0.999 | S. cerevisiae deletion strains, locus YOR061W, strain CKA2, hits give low values 1.01 | S. cerevisiae deletion strains, locus YOR069W, strain VPS5, hits give low values 1 | S. cerevisiae deletion strains, locus YOR070C, strain gyp1, hits give low values 0.993 | S. cerevisiae deletion strains, locus YOR080W, strain dia2, hits give low values 0.987 | S. cerevisiae deletion strains, locus YOR083W, strain WHI5, hits give low values 0.989 | S. cerevisiae deletion strains, locus YOR106W, strain vam3, hits give low values 0.968 | S. cerevisiae deletion strains, locus YOR136W, strain idh2, hits give low values 0.991 | S. cerevisiae deletion strains, locus YOR144C, strain elg1, hits give low values 1 | S. cerevisiae deletion strains, locus YOR184W, strain ser1, hits give low values 1.01 | S. cerevisiae deletion strains, locus YOR231W, strain MKK1, hits give low values 0.989 | S. cerevisiae deletion strains, locus YOR265W, strain rbl2, hits give low values 0.996 | S. cerevisiae deletion strains, locus YOR270C, strain vph1, hits give low values 1.01 | S. cerevisiae deletion strains, locus YOR290C, strain snf2, hits give low values 0.977 | S. cerevisiae deletion strains, locus YOR316C, strain cot1, hits give low values 1 | S. cerevisiae deletion strains, locus YPL051W, strain arl3, hits give low values 0.982 | S. cerevisiae deletion strains, locus YPL055C, strain LGE1, hits give low values 1.04 | S. cerevisiae deletion strains, locus YPL078C, strain atp4, hits give low values 0.986 | S. cerevisiae deletion strains, locus YPL106C, strain sse1, hits give low values 0.978 | S. cerevisiae deletion strains, locus YPL240C, strain hsp82, hits give low values 1 | S. cerevisiae deletion strains, locus YPL241C, strain CIN2, hits give low values 1 | S. cerevisiae deletion strains, locus YPL256C, strain CLN2, hits give low values 0.983 | S. cerevisiae deletion strains, locus YPR119W, strain clb2, hits give low values 0.988 | S. cerevisiae deletion strains, locus YPR141C, strain kar3, hits give low values 0.995 | S. cerevisiae deletion strains, locus YPR163C, strain tif3, hits give low values 0.994 | S. cerevisiae deletion strains, locus YPR167C, strain met16, hits give low values 1 | S. cerevisiae deletion strains, strain wtn01, hits give low values 0.989 | S. cerevisiae strains, strain wild type, hits give low values 1.01
